# Compound activity deposited in PubChem by National Center for Advancing Translational Sciences (NCATS).
# TDP1 cell CPT: growth inhibition of DT40 Tdp1-/-;hTDP1 cells with camptothecin (screen for TDP1 inhibitors); 420,000 tested, 12% active; chicken DT40 Tdp1-/-;hTDP1 cells + 20 nM CPT, ATP luminescence, 48 h; Potency, µM (series often up to 46.2 µM), for the others: at the top dose activity change, negative = growth inhibition, hits mostly inhibitors; note: nearly all actives have a fitted effect of over 55% in size
#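 Cell growth measured by CellTiter-Glo luminescence after a minimum 48 h, 37 C compound exposure with 20 nM CPT in Tdp1-knockout DT40 cells stably expressing hTDP1, seeded 400/well; qHTS titration format.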
# HT1080NT lethal: kills 2HG-producing HT-1080-NT fibrosarcoma cells; HT-1080-NT fibrosarcoma viability, CellTiter-Glo ATP luminescence, 48 h; 360,000 tested, 1.6% active; Potency, µM (series often up to 46.1 µM), without a hit: at the top dose activity, negative = less viability, hits mostly cytotoxic;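 note: NT is the 2HG producing partner of a matched IDH1 knockdown line; 0% = DMSO-treated cells and -100% = media-only wells without cells; nearly all actives have a fitted effect of over 55% in size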
#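 Luminescent CellTiter-Glo readout after 48 hours of compound exposure at 37 degrees C defined viability of HT-1080-NT cells. Activity was normalized to DMSO wells and cell-free media wells; concentration-response curves were fitted and assigned curve classes.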
# KB-3-1 cytotox: kills parental KB-3-1 adenocarcinoma cells | KB-3-1 viability, CellTiter-Glo ATP luminescence, 72 h | Potency, µM (titrated, usually from 46.1 µM), usual class: cytotoxic | 400,000 tested, 1.4% active | AID 1347075; note: nearly all actives have a fitted effect of over 60% in size
#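 Viability of parental KB-3-1 cells, measured by CellTiter-Glo luminescence, followed a 72 h incubation at 37 °C with pinned compounds in phenol-red-free DMEM containing 10% FBS.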
# HT1080 IDH1KD tx: kills HT-1080 cells with IDH1 knockdown; HT-1080 IDH1 knockdown viability, ATP luminescence, 48 h; Potency, µM (highest dose often 46.1 µM), without a hit: top-dose activity, negative = toxicity, most hits filed as cytotoxic; 360,000 tested, 2% active;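 note: 0% = DMSO wells and -100% = cell-free medium wells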
#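 Knockdown cells (IDH1KD HT-1080) received compounds 2 h after plating at 750 cells/well and were kept 48 h at 37 °C in 5% FBS RPMI. A CellTiter-Glo luminescence read gave % activity for curve fitting.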
# KB-V1 MDR tox: kills drug-selected multidrug resistant KB-V1 cells | 400,000 tested, 3.4% active | KB-V1 MDR cells viability, CellTiter-Glo, 72 h | Potency, µM (top dose mostly 46.1 µM), hits mostly cytotoxic; note: nearly all actives have a fitted effect of over 60% in size
#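 Readout: CellTiter-Glo luminescence, 10 min after addition. Cells: KB-V1 MDR subline, 72 h at 37 degrees C with compound. Analysis: corrected, normalized data fitted to concentration-effect curves.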
# DT40 TDP1 no CPT: qHTS for Inhibitors of human tyrosyl-DNA phosphodiesterase 1 (TDP1): qHTS in cells in absence of CPT | DT40 Tdp1-/- hTDP1 cells, no CPT, ATP luminescence, 48 h | Potency, µM (highest dose often 46.2 µM), for the others: at the top dose activity change, negative = growth inhibition, most hits filed as inhibitors | 420,000 tested, 15% active; note: nearly all actives have a fitted effect of over 55% in size
#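 Seeded 400 DT40-hTDP1 cells/well (vehicle DMSO, no 20 nM CPT); pinned compounds; ≥48 hr at 37 °C; CellTiter-Glo luminescence as viability measure.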
# Active calls of the source: *; i = inactive; ? = inconclusive; nt = no result given; ! = a repeat was not active; [ ] = another dose, or the depositor's remark. The list is not random: actives were taken first. Their share in the collection is about 19%. Calls come from the whole dose curve; as a rule, active = well fitted curve in the direction sought with a large enough effect; inconclusive = small, poorly fitted or top-dose-only effect, or another doubt; inactive = no such curve, though single readings can be large; an effect the other way counts as inactive or inconclusive. Unless noted, % is set by controls: 0 for no effect and ±100 for the full control effect; potency is the fitted concentration of half-maximal effect.
SMILES,TDP1 cell CPT,HT1080NT lethal,KB-3-1 cytotox,HT1080 IDH1KD tx,KB-V1 MDR tox,DT40 TDP1 no CPT
CCOc1ccc(CN(C)Cc2cc(=O)oc3c(C)c(C)ccc23)cc1OC,10.3µM*,?,?,?,i,8.2µM*
Cc1cccc(C2NC(=O)c3ccccc3N2)c1 (configuration not stated),3.26µM*,?,13µM*,?,?,5.17µM*
O=C(NCc1cccs1)C1CC(=O)N(c2ccc(Cl)cc2)C1 (configuration not stated),8.9%,-17.4%,i,-9.8%,?,1.8%
Cc1c(C)c(C)c(/C=C/c2ccnc3ccccc23)c(C)c1C,11.2µM*,nt,i,nt,i,11.2µM*
CN1CCN(c2nc3c(c(=O)n(C)c(=O)n3C)n2Cc2cccc(Br)c2)CC1,-23.0%,-4.8%,i,-4.1%,i,-6.6%
CCOc1ccc2oc(=O)cc(CN3CCN(c4ccc(OC)cc4)CC3)c2c1,?,nt,nt,nt,nt,20.6µM*
CCc1cccc2c(C(=O)COC(=O)c3ccccc3)c[nH]c12,-23.7%,-0.1%,i,-0.8%,?,-26.1%
CCOc1ccc(C(=O)NCc2nc3cccnc3n2Cc2ccc(F)cc2)cc1OCC,-16.1%,nt,nt,nt,nt,-21.7%
COCCn1c(CNC(=O)c2cc([N+](=O)[O-])ccc2Cl)nc2cccnc21,-22.0%,nt,nt,nt,nt,-14.8%
O=C1CN(C(=O)c2ccc(S(=O)(=O)N3CCCC3)cc2)C(c2ccccc2)c2cc(Br)ccc2N1 (configuration not stated),14.6µM*,nt,?,nt,i,?
COc1ccc(C(=O)c2c(C(F)(F)F)oc3c2C(=O)c2ccccc2C3=O)cc1OC,2.31µM*,9.2µM*,9.2µM*,?,9.2µM*,5.8µM*
O=C1CC(N2CCN(S(=O)(=O)c3ccccc3F)CC2)C(=O)N1c1ccccc1F (configuration not stated),-1.5%,10.5%,i,7.2%,?,22.8%
O=C(CCCN1C(=O)c2cccnc2Oc2ccc(Cl)cc21)NCc1ccc(F)cc1,?,nt,i,nt,i,?
Cc1ccccc1-c1nn(-c2ccccc2)cc1C(=O)NCC(c1ccco1)N1CCCC1 (configuration not stated),20.6µM*,-1.6%,i,0.0%,i,18.4µM*
Cc1cccc2c1-c1sc(C(=O)NCCCN3CCCC(C)C3)cc1CO2 (configuration not stated),?,20.6µM*,i,20.6µM*,i,20.6µM*
COc1ccc(C2C3=C(COC3=O)Oc3cc4c(cc32)OCO4)cc1OC (configuration not stated),1.84µM*,5.8µM*,0.92µM*!,?,?,1.46µM*
CCOC(=O)c1c(NC(=O)COc2ccccc2)sc(C(C)=O)c1C,nt,nt,i,nt,?,nt
CN(C)S(=O)(=O)c1ccc(Cl)c(C(=O)Nc2ccccc2[N+](=O)[O-])c1,0.3%,-1.5%,i,-4.8%,16.4µM*,-26.6%
Cc1ccc(NC(=O)CSc2nnc(CNC(=O)c3cccs3)o2)c(C)c1,2.7%,1.5%,i,1.0%,i,3.7%
Cc1ccc(C#CC[N+](C)(C)CC#Cc2ccccc2)cc1,2.06µM*,?,?,?,i,1.84µM*
CCc1ccc(OCC(=O)NNC(=O)c2cc(S(=O)(=O)N(C)C)ccc2N2CCCC2)cc1,-30.0%,-11.2%,i,-7.7%,i,-26.5%
O=C(CNC(=O)c1nc[nH]c1C(=O)N1CCN(c2ccccc2)CC1)OCc1ccccc1,-0.4%,0.0%,i,-6.6%,i,-6.8%
O=C(/C=C/c1ccccc1)CC(=O)c1ccccc1,?,0.0%,?,-2.6%,i,?
ClC1(Cl)CC1CSc1nc2ccccc2[nH]1 (configuration not stated),-4.7%,-24.7%,i,-27.0%,?,?
CSCC[C@H](NC(=O)OC(C)(C)C)C(=O)N1CCC(C(=O)NCC(=O)Nc2ccc(C)cc2)CC1,-7.0%,-5.9%,i,10.8%,i,0.4%
SMILES,TDP1 cell CPT,HT1080NT lethal,KB-3-1 cytotox,HT1080 IDH1KD tx,KB-V1 MDR tox,DT40 TDP1 no CPT
COc1ccc(NC(=O)Cn2c(=O)n(CCc3ccccc3)c(=O)c3sc4ccccc4c32)cc1,-13.5%,nt,i,nt,i,-1.5%
Cc1cc(OCc2cc(C(=O)N3CCCCCC3)no2)cc(C)c1Cl,14.6µM*,-6.0%,i,-11.6%,i,?
Cc1ccc(NC(=O)c2oc3ccc4c(c3c2C)C(=O)CC(C)(C)O4)c(C)c1,?,nt,i,nt,i,?
Cc1ccccc1CSc1cn(CCNC(=O)c2cccs2)c2ccccc12,23.1µM*,nt,?,nt,?,?
O=C(NCCn1cc(SCc2ccccc2F)c2ccccc21)c1c(F)cccc1F,?,-14.2%,i,-8.7%,i,23.1µM*
CC1CCN(C(=O)C2CCN(c3ncnc4c3nc3n4CCCCC3)CC2)CC1,?,?,i,-16.5%,i,23.1µM*
CCOC(=O)c1sc2cccc(F)c2c1S(=O)(=O)N1CCN(c2cccc(Cl)c2)CC1,?,nt,i,nt,i,?
O=[N+]([O-])c1cc(-c2cnc3ccccc3n2)ccc1Oc1ccc(Cl)cc1,18.4µM*,-18.1%,i,-9.7%,i,?
CCOC(=O)/C=c1\s/c(=C\c2ccc(C(=O)OC)cc2)c(=O)n1CC(=O)Nc1ccccc1,16.4µM*,20.6%,i,14.5%,i,?
COCCNC(=O)C1CCN(S(=O)(=O)c2ccc3c(c2)CCCN3C(C)=O)CC1,8.3%,nt,i,nt,?,1.3%
CCc1nc2sc3c(N4CCC(C)CC4)ncnc3c2c2c1CCCC2,5.3%,nt,i,nt,i,5.5%
Cn1c(-c2ccc(F)cc2)cnc1NCc1ccc(C#N)cc1,?,-12.2%,i,-23.9%,20.6µM*,16.4µM*
CN(C)C(=O)N1CCN(c2nc(-c3ccccc3)cs2)CC1,?,-3.2%,i,-10.5%,?,?
CCN(CC)C(=S)NC(=O)c1cc(OC)c(OC)c(OC)c1,0.0%,23.1µM*,i,-11.1%,i,-3.0%
COc1ccc(C(=O)Nc2ccc3c(c2)C(=O)c2ccccc2C3=O)cc1OC,10.3µM*,-2.9%,i,11.6%,i,?
NC(=S)N/N=C1\CC(c2ccc3c(c2)OCCCO3)Oc2ccc(F)cc21 (configuration not stated),2.59µM*,?,i,?,?,4.61µM*
